Common to all, as to experiment: NCI-60 one-dose screen, 48 h (100 = growth as untreated, 0 = no growth, -100 = all killed)
Conditions in all cases: 10 µM unless noted

Test [1] deals with HCT-15 colon.
In test [2] the test system is HT29 colon.
In test [3] the test system is SNB-75 CNS.
Test [4] deals with SNB-19 CNS.
Test [5] deals with U251 CNS.
Test [6] concerns PC-3 prostate.
The test system of test [7] is UACC-62 melanoma.
The subject of test [8] is LOX IMVI melanoma.
The test system of test [9] is SK-MEL-28 melanoma.

Compounds without any hit were thinned out: in the full panel of roughly 83,000, 20% have a hit.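 Treatment: one concentration, 48 hours, 96-well format. Scoring: percent growth, with anything below 10 considered active.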 Values without a mark were called inactive. The source made the active and inactive calls.

With `CNC(=O)c1cc(Oc2ccc(NC(=O)Nc3ccc(Cl)c(SC)c3)c(F)c2)ccn1`, the growth in test [1] is 50%; in test [2] it was 30%; in test [3] it was 71%; in test [4], 75%; in [5] it was 56%; in test [6] it was 34.2%. Moreover, the growth in test [7] was 28%; in test [8], 37.7%; in test [9], 56.7%.
For the molecule `Oc1ccccc1-c1nnc(CNc2ccc(Cl)cc2)o1`, the growth in [1] is 20.7%; in test [2], 39.7%; in test [3], 50.3%; in test [4] it was 41.9%; in test [5], 16%; in test [6] it was 34.5%. For the same molecule, the growth in [7] was 8.19% (active); in [8] it was 7.71% (active); in test [9], 32.2%.
Regarding `COc1ccc(NC(=O)c2ccc(/C=C/C(=O)c3ncc[nH]3)cc2)cc1`, the growth in [1] is 35.2%; in [2], 3.59% (active); in [3] it was 75%; in test [4], 56.1%; in [5], 18.8%; in test [6], 92.3%. Further, the growth in test [7] was 78.2%; in test [8] it was 26.9%; in test [9], 102%.
For the molecule `CN(Cc1cc(Cl)cc(Cl)c1O)Cc1cc(Cl)cc(Cl)c1O`, the growth in test [1] is 40.5%; in test [2], 94.1%; in [3], 75.5%; in [4], 73.3%; in [5], 58.6%; in test [6], 80.9%. Also, the growth in test [7] was 64.8%; in [8] it was 57.7%; in [9] it was 86.9%.
`C[n+]1ccccc1/C=C/c1ccc2cccc(O)c2n1`: the growth in [1] was 106%; in test [2], 101%; in [3], 86.8%; in [4], 97%; in [5], 100%; in test [6] it was 94.7%. Further, the growth in [7] is 105%; in test [8], 104%; in test [9], 95.7%.
Consider `CSc1nc2c(c(=O)[nH]1)C1(C(=O)Nc3ccccc31)c1c(nc(SC)[nH]c1=O)N2`, for which the growth in [1] is 107%; in [2] it was 112%; in test [3], 99.5%; in test [4], 106%; in [5], 97.9%; in test [6], 107%. In addition, the results for the growth in test [7], in test [8] and in test [9] were 99.8%, 102% and 105%, respectively.
Consider `COc1ccc(/C=C/c2nc(-c3n[nH]c(=O)n3-c3ccccc3)c3ccccc3n2)cc1`, for which the growth was 93.8% in test [1]; 101% in [2]; 81.7% in test [3]; 96.7% in test [4]; 99.5% in test [5]; 95.9% in [6]. In addition, the growth in test [7] is 87.2%; in [8] it was 97.2%; in [9] it was 106%.
Take `CN(C)c1ccc(N=Nc2ccc(Br)cn2)c(O)c1`: the growth in test [1] is 28.3%; in test [2], 21.9%; in test [3], 39.1%; in test [4] it was 19.6%; in [5], 11.4%; in [6] it was 33.3%. In addition, the growth is -45.3% (active) in [7], 6.61% (active) in [8] and 29.9% in test [9].
Regarding `CC(=O)c1cc2c(N)c(C(=O)Nc3cccc(F)c3C)sc2nc1C`, the growth in test [1] was 85%; in [2], 81.6%; in test [3], 68.1%; in [4], 83.1%; in test [5], 93.3%; in test [6], 81.4%. For the same molecule, the growth was 52.1% in [7], 96.9% in test [8] and 97.4% in [9].
For `Cc1ncc(C(=O)Nc2ccc(CN3CCN(C)CC3)c(C(F)(F)F)c2)cc1C#Cc1cnc2cccnn12`, the growth in test [1] is 4.12% (active); in [2], 0.719% (active); in [3], -71.7% (active); in [4] it was 7.27% (active); in test [5], 7.52% (active); in [6], 5.7% (active). In addition, the growth is -16.9% (active) in test [7], -18.3% (active) in test [8] and -14.4% (active) in test [9].

These data come from PubChem BioAssay (NCI).
